# Data taken from PubChem BioAssay (NCI).
# Compounds without any hit were thinned out: in the full panel of roughly 83,000, 20% have a hit.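 Results are percent growth after 48 hours of single-concentration exposure. 100 means growth as in untreated cells, lower positive values show inhibition; negative values down to -100 show cell death.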 Unmarked numbers belong to inactive results. Activity calls are given as the source filed them. Rule for the calls: active = growth percent below 10; inactive = the rest.
# Assays:
# Assay in all cases: NCI-60 one-dose screen, 48 h (100 = growth as untreated, 0 = no growth, -100 = all killed)
# Conditions in all cases: 10 µM
# [1] = test system: NCI-H23 lung
# [2] = test system: NCI-H226 lung
# [3] = test system: NCI-H322M lung
# [4] = test system: HOP-62 NSCLC
# [5] = test system: NCI-H460 lung
# [6] = test system: HOP-92 NSCLC
# [7] = test system: NCI-H522 lung
# [8] = test system: A549/ATCC NSCLC
# [9] = test system: 786-0 renal
# [10] = test system: DU-145 prostate
# [11] = test system: K-562 leukemia
# [12] = test system: MALME-3M melanoma
# [13] = test system: MDA-MB-231 breast
# [14] = test system: RXF 393 renal
# [15] = test system: SF-268 CNS
# [16] = test system: SF-295 CNS
# [17] = test system: SF-539 CNS
# [18] = test system: UACC-257 melanoma
# [19] = test system: M14 melanoma
# [20] = test system: COLO 205 colon
Compound,growth [1],growth [2],growth [3],growth [4],growth [5],growth [6],growth [7],growth [8],growth [9],growth [10],growth [11],growth [12],growth [13],growth [14],growth [15],growth [16],growth [17],growth [18],growth [19],growth [20]
C=CCOc1ccc2c(c1)CC=C1[C@@H]2CC[C@]2(C)C(=O)/C(=N/O)C[C@@H]12,95.1%,96.1%,81.2%,103%,60.3%,101%,80.7%,84.3%,79.2%,91.7%,8.09% (active),96.2%,90.2%,53.7%,76.3%,64.3%,46.1%,117%,79.4%,–
CCOc1ccc2c(c1)CC[C@@H]1[C@@H]2CC[C@]2(C)[C@@H](O)[C@@H](O)C[C@@H]12,106%,85.7%,91.4%,114%,100%,122%,119%,80.3%,101%,108%,91.8%,91.4%,109%,95.9%,103%,100%,103%,95.4%,108%,–
COc1ccc(NC(=O)CCn2cnc3c(cc(-c4ccccc4)n3-c3ccccc3)c2=O)cc1,85.8%,88.8%,109%,11.2%,91.8%,69.1%,45.1%,85.8%,88.7%,97.1%,90.6%,–,–,64.4%,24.5%,81.5%,47.3%,13%,91.1%,114%
CC(C)c1[nH]nc2c(NCc3ccc(-c4ccccn4)cc3)nc(SCCN)nc12,-34.8% (active),-0.633% (active),10.3%,-15.3% (active),3.31% (active),-11.1% (active),-54.8% (active),6.81% (active),6.26% (active),5.83% (active),3.89% (active),-41.3% (active),5.07% (active),-71.4% (active),-0.883% (active),4.57% (active),-54.4% (active),1.34% (active),-43.1% (active),–
CCOC(=O)c1cc2c(n1Cc1cccc(OC)c1)-c1oncc1CC2,48.9%,50%,-0.987% (active),37.8%,10%,30.5%,13.7%,42.6%,36.5%,48.4%,18.5%,–,52.7%,11.2%,44.8%,3.54% (active),15.8%,43.6%,16.8%,9.01% (active)
O=C(O)CCCCSCCCCC(=O)O,103%,93.4%,109%,95.8%,113%,96.8%,83.3%,90.9%,101%,120%,97.7%,101%,107%,111%,107%,99.6%,103%,89.7%,103%,–
O=C1/C(=C/c2cccs2)CCC/C1=C\c1cccs1,81.5%,80.9%,85.3%,96.7%,92.1%,66%,76.7%,88.4%,108%,92.9%,94.8%,–,–,91.9%,96.2%,104%,100%,96.9%,87.5%,117%
CC(C)C(C)C(N)C(=O)O (centres undefined),97.8%,102%,99%,89.9%,109%,–,91.2%,104%,92.8%,105%,90.8%,95.9%,125%,108%,107%,117%,101%,108%,94.1%,108%
C[N+]1(CC2CO2)CCCCCC1 (centres undefined),110%,99.4%,107%,103%,106%,–,107%,107%,105%,107%,119%,95.8%,116%,103%,104%,103%,95.8%,99.4%,106%,120%
O=NN(CC(=O)N/N=C/C=C\c1ccccc1)CC(=O)N/N=C/C=C/c1ccccc1,112%,90.7%,91.2%,69.6%,99.3%,–,95.5%,97.3%,110%,109%,96.9%,90.6%,89.2%,71.3%,88%,106%,92.3%,98.8%,97.5%,109%
N=C(N)c1ccc(-c2ccc(-c3ccccc3)s2)s1,54.6%,-19.8% (active),-86.2% (active),-83.9% (active),-70% (active),–,-69.4% (active),-60.8% (active),-36.7% (active),-93.8% (active),-63.1% (active),-81.1% (active),-76.8% (active),-93.2% (active),-56.6% (active),-75.3% (active),-54.7% (active),-59.9% (active),-68.9% (active),-96.3% (active)
N#CC1C=Cc2c(ccc3ccccc23)N1C(=O)c1ccccc1 (centres undefined),29.8%,12.9%,22.6%,50%,1.38% (active),–,9.32% (active),26.9%,34%,-2.67% (active),17.2%,–,24.4%,5.17% (active),27.2%,-19.4% (active),-7% (active),70.3%,7.78% (active),-39.8% (active)
COc1cc(Cn2c(-c3ccccc3)cc3c2-c2oncc2CC3)cc(OC)c1,23.7%,-3.31% (active),8.6% (active),60.5%,-0.835% (active),48.8%,-17.2% (active),23.3%,37.6%,0.266% (active),9.87% (active),–,5.37% (active),33.7%,30.6%,-1.16% (active),-11.9% (active),55.4%,0.789% (active),–
C/C(=N\NC(=S)N1CCCC1)c1ccccn1,17%,-7.28% (active),6.18% (active),10% (active),1.6% (active),–,5.12% (active),0.905% (active),20%,16.7%,7.97% (active),-8.16% (active),27.9%,21.5%,9.48% (active),-6.83% (active),4.96% (active),-32.4% (active),6.19% (active),5.14% (active)
N/C(=N\O)c1cn(C2OC(CO)C(O)C2O)c2ncnc(N)c12 (centres undefined),-1.68% (active),26.4%,11%,-18.8% (active),–,-6.61% (active),-42.9% (active),4.88% (active),20.9%,0.144% (active),7.52% (active),-78.3% (active),5.86% (active),-9.98% (active),9.34% (active),-16.7% (active),1.24% (active),-23.8% (active),-28.3% (active),-92.4% (active)
Cn1c([N+](=O)[O-])cnc1C=C1C(=O)c2ccccc2C1=O,53.7%,81.7%,72.7%,74.7%,68.9%,–,3.27% (active),65.6%,41.1%,46.5%,15.8%,42.5%,45.6%,4.59% (active),17.7%,110%,17.7%,37.4%,19.3%,42.3%
Clc1ccc(-c2nc(-c3cccs3)cn3ccnc23)cc1,71.1%,72%,97.4%,57.7%,81.3%,–,28%,57.4%,99.8%,94.7%,26.1%,86%,66.5%,86.7%,82.8%,81.9%,76.7%,70.2%,61.5%,71.1%
